{"source": "PubChem BioAssay (Tox21)", "note": "A number with no mark means an inactive call. The source made the active and inactive calls. Calls follow the shape of the dose curve; as a rule, active = well fitted curve in the direction sought with a large enough effect in the repeat runs; inconclusive = weak or mixed curves; inactive = flat fitted curve, though single readings scatter. % is scaled to controls: 0 for no effect and ±100 for the full control effect."}
{"test": "qHTS assay to test for compound auto fluorescence at 460 nm (blue) in HepG2 cell free culture (AID 720685)", "settings": "Cell-free culture medium, blue autofluorescence 405/460 nm; series mostly up to 91.3 µM; fluorescence, % of fluorescent control: at the top concentration", "excerpt": "U.S. Tox21 Program National Center for Advancing Translational Sciences [NCATS] NIH Chemical Genomics Center [NCGC] U.S. Environmental Protection Agency [EPA] National Institutes of Environmental Health Sciences [NIEHS] National Toxicology Program [NTP] U.S. Food and Drug Administration [FDA] Tox21 Assay Overview: Compound auto fluorescence often interferes with screening of the compound library against various biological targets and signaling pathways. Some of these compounds may have fluorophoric properties. Such properties may interfere with the assay outputs resulting in false positives and/or negatives. To decrease such complications and ensure the compound activities are relevant in terms of biological response, the Tox21 10K compound library was screened for auto fluorescence. From the fluorophores used as reporter signals in our screening assays, the auto fluorescence equivalencies of compounds against three fluorophores have been evaluated: Triamterene, Fluorescein and Rose Bengal sodium for blue, green and red fluorescence, respectively. The fluorescence intensities were measured using Excitation/Emission wavelengths at 405/460nm, 485/535nm and 540/590nm for blue, green and red labels, respectively. This assay includes the blue fluorescence data.\nTox21 Assay Protocol Summary: 5 uL of culture medium (MEM containing 10% FBS) per well was dispensed into black wall/clear bottom 1536-well plates using a Multidrop Combi Dispenser (ThermoFisher Scientific, Waltham, MA). After 23 nL compound or DMSO vehicle was transferred into assay plate by a pintool work station (Kalypsys, San Diego, CA), fluorescence intensities in the assay plates were measured by an Envision (PerkinElmer, Shelton, CT) plate reader using three labels for measuring blue, green and red fluorescence at […] 460, 535 and 590nm respectively."}
{"smiles": "C=Cc1ccccc1", "outcome": "inactive"}
{"smiles": "Cc1c(-c2ccccc2)oc2c(C(=O)OCCN3CCCCC3)cccc2c1=O", "fluorescence, % of fluorescent control": "-0.115% [at 18.6 µM]"}
{"smiles": "COC(C)CCO", "note": "(stereo not given)", "fluorescence, % of fluorescent control": "-0.0462%"}
{"smiles": "COC(=O)c1ccc(OC)cc1", "fluorescence, % of fluorescent control": "0.0657%"}
{"smiles": "O=C(O)CN(CCN(CC(=O)O)CC(=O)O)CCN(CC(=O)O)CC(=O)O", "fluorescence, % of fluorescent control": "-0.0148% [at 46 µM]"}
{"smiles": "CC(C)(C)c1cccc(O)c1", "fluorescence, % of fluorescent control": "-0.0599%"}
{"smiles": "C[C@]12CCC(=O)C=C1CC[C@@H]1[C@@H]2CC[C@@]2(C)[C@H]1CC[C@]2(O)C(=O)CO", "fluorescence, % of fluorescent control": "-0.0268% [at 46 µM]"}
{"smiles": "CCN(CC)CCNC(=O)COc1ccc(Cl)cc1", "fluorescence, % of fluorescent control": "-0.0878% [at 46 µM]"}
{"smiles": "CCCCNc1ccc(C(=O)OCCN(CC)CC)cc1", "fluorescence, % of fluorescent control": "0.0086% [at 46 µM]"}
{"smiles": "CN(C)Cc1ccccc1", "outcome": "inactive"}
{"smiles": "Cc1cc2nc(N)sc2cc1C", "fluorescence, % of fluorescent control": "-0.0268%"}
{"smiles": "CC(C)Nc1nc(N)nc(Cl)n1", "fluorescence, % of fluorescent control": "0.0615%"}
{"smiles": "CCCCNCCCC", "fluorescence, % of fluorescent control": "0.888%"}
{"smiles": "NNS(=O)(=O)c1ccc(Oc2ccc(S(=O)(=O)NN)cc2)cc1", "fluorescence, % of fluorescent control": "-0.0018%"}
{"smiles": "NC/C=C/C(=O)O", "fluorescence, % of fluorescent control": "-0.0271% [at 46 µM]"}
{"smiles": "O=[N+]([O-])c1nccn1CO[C@@H](CO)[C@H](O)CO", "fluorescence, % of fluorescent control": "0.0777% [at 46 µM]"}
{"smiles": "Cc1nc(-c2ccccn2)ncc1C(=O)Nn1cc(C)c2cc(F)ccc21", "fluorescence, % of fluorescent control": "-0.0708%"}
{"smiles": "Cc1ccc(C=O)s1", "fluorescence, % of fluorescent control": "0.105%"}
{"smiles": "CN1CCC[C@@H]1Cc1c[nH]c2ccc(CCS(=O)(=O)c3ccccc3)cc12", "fluorescence, % of fluorescent control": "0.0117% [at 46 µM]"}
{"smiles": "Cc1cccc(C)c1NC(=O)CN1CCCCCC1", "fluorescence, % of fluorescent control": "0.0205% [at 46 µM]"}
{"smiles": "O=C(O)c1ccccc1Nc1cc(Cl)ccc1C(=O)O", "fluorescence, % of fluorescent control": "-0.111% [at 46 µM]"}
{"smiles": "C=C(C)C(=O)OCCOP(=O)(O)O", "fluorescence, % of fluorescent control": "-0.0008% [at 95.7 µM]"}
{"smiles": "CC/C=C\\CCOC(=O)CCCCC", "fluorescence, % of fluorescent control": "-0.0123%"}
{"smiles": "N#Cc1ccc(C(c2ccc(C#N)cc2)n2cncn2)cc1", "outcome": "inactive"}
{"smiles": "O=C1C=CC(=O)O1", "fluorescence, % of fluorescent control": "0.0333% [at 95.7 µM]"}
{"smiles": "CCOC(=O)NCCC[Si](OCC)(OCC)OCC", "fluorescence, % of fluorescent control": "-0.011%"}
{"smiles": "CN1[C@@H]2CC[C@H]1CC(OC(=O)c1c[nH]c3ccccc13)C2", "note": "(stereo not given in full)", "fluorescence, % of fluorescent control": "-0.0061% [at 46 µM]"}
{"smiles": "CC1CN(c2ccccc2)NC1=O", "note": "(stereo not given)", "fluorescence, % of fluorescent control": "0.0135%"}
{"smiles": "COc1cc2c(cc1N)oc1ccccc12", "fluorescence, % of fluorescent control": "-0.0154% [at 95.7 µM]"}
{"smiles": "CCOC(=O)COc1ccc2c(c1)CC(NCC(O)c1cccc(Cl)c1)CC2", "note": "(stereo not given)", "fluorescence, % of fluorescent control": "0.075%"}
{"smiles": "CCCCCOc1ccc(C2SC(=O)NC2=O)cc1OCC", "note": "(stereo not given)", "fluorescence, % of fluorescent control": "0.0363% [at 46 µM]"}
{"smiles": "COC(=O)C(C)O", "note": "(stereo not given)", "fluorescence, % of fluorescent control": "-0.169% [at 95.7 µM]"}
{"smiles": "CN1CCN(C2=Nc3ccccc3Oc3ccc(Cl)cc32)CC1", "fluorescence, % of fluorescent control": "-0.0109% [at 18.6 µM]"}
{"smiles": "CNCCC(Oc1ccccc1OC)c1ccccc1", "note": "(stereo not given)", "fluorescence, % of fluorescent control": "-0.0315% [at 46 µM]"}
{"smiles": "CCC(=O)Nc1ccc(O)cc1", "fluorescence, % of fluorescent control": "0.0279% [at 46 µM]"}
{"smiles": "CCCOCCC", "fluorescence, % of fluorescent control": "-0.0131%"}
{"smiles": "CCCCNC(=S)NCCCC", "fluorescence, % of fluorescent control": "-0.0494%"}
{"smiles": "O=C1Nc2ccc([N+](=O)[O-])cc2C1=O", "fluorescence, % of fluorescent control": "-0.0538%"}
{"smiles": "CCc1cc(Cl)c(OC)c(C(=O)NC[C@@H]2CCCN2CC)c1O", "outcome": "inactive"}
{"smiles": "C=CCc1cc(OC)c(O)c(C(=O)NCCO)c1", "fluorescence, % of fluorescent control": "-0.0548% [at 46 µM]"}
